Test results as given in ChEMBL document CHEMBL3988442, “University of Dundee, Small-Polar-MMV Screening Library” (2021).
For some of these results: Measured potencies and affinities stand elsewhere.

Experiments:
Design in all cases: scale not given: direction of the effect not stated beside the values
[1] = target: Protein translocase subunit SecA (Escherichia coli (strain K12)) (UniProt P10408); test: Assay to Identify E. coli SecA ATPase Inhibitors; format: functional; conditions: 30 µM
[2] = target: T1, Ubiquitin-activating enzyme e1, putative (Leishmania donovani (strain BPK282A1)) (UniProt E9BSI1); test: Leishmania donovani Ubiquitin Activating Enzyme (LdE1); format: functional; conditions: 30 µM
T1 sequence (whole entry): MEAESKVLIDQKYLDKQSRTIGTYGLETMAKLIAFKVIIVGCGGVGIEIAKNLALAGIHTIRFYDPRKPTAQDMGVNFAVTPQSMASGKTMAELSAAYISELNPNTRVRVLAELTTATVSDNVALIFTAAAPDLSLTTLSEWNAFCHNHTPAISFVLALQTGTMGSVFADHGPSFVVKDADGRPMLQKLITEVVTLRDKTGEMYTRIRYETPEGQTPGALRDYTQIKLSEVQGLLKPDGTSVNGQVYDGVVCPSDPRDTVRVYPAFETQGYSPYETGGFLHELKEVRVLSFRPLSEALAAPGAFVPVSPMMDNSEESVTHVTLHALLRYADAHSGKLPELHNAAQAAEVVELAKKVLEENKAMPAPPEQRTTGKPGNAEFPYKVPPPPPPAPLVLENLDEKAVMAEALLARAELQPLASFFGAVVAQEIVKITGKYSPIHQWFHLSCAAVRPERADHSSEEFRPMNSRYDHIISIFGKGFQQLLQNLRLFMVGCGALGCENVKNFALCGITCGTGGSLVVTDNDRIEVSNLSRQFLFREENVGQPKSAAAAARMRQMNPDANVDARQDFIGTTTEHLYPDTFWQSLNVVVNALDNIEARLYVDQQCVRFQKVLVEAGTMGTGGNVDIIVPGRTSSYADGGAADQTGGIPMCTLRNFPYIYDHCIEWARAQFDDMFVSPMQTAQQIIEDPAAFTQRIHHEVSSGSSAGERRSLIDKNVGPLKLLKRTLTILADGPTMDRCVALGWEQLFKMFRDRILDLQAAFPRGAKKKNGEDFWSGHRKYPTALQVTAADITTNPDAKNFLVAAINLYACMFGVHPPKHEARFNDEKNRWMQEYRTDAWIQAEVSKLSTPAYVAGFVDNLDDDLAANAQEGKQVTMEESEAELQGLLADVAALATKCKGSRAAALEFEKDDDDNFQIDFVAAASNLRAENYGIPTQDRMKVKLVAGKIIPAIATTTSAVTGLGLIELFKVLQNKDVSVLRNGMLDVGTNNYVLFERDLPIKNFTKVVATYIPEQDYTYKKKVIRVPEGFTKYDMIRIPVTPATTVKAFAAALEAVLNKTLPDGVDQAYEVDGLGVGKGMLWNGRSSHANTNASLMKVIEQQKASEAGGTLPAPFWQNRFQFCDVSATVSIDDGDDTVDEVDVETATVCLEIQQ

[3] = target: AMP-activated protein kinase, AMPK (Homo sapiens) (UniProt P54646+O43741+P54619+Q9UGJ0+Q9Y478+Q13131+Q9UGI9); test: AMP-dependent Kinase enzyme assay. An in vitro enzyme assay that detects ADP turnover that is directly proportional to AMPK activity. This uses naive AMPK that is activated during the assay with MK-8722; format: functional; conditions: 30 µM
[4] = target: Sialic acid-binding Ig-like lectin 9 (Homo sapiens) (UniProt Q9Y336); test: Hs-Siglec9 ALPHAscreen SOP 20170721; conditions: 10 µM
Sequence of Sialic acid-binding Ig-like lectin 9 (Homo sapiens) (Q9Y336 whole entry): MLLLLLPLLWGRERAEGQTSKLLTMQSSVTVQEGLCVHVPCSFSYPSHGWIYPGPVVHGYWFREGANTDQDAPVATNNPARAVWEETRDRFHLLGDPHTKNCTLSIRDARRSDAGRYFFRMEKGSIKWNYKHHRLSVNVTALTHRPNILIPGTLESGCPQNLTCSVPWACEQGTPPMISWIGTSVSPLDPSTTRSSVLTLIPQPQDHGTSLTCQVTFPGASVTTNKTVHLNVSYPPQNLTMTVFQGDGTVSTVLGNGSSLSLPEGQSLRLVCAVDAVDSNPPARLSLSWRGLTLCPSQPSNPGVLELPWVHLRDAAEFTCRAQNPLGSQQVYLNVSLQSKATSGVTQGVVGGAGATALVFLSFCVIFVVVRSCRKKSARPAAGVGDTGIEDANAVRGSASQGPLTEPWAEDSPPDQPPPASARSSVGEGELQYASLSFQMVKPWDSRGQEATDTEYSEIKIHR

[5] = test system: Trypanosoma cruzi; test: Trypanosoma cruzi phosphomannomutase and mannose-1-phosphate guanylyltransferase assay; format: functional; conditions: 10 µM
[6] = target: T2, Arginase-2, mitochondrial (Homo sapiens) (UniProt P78540); test: in vitro enzyme assay to detect the production of urea directly proportional to the activity of Arginase II; format: functional; conditions: 33.3 µM; further: in the data most compounds retested in dose-response had high values
T2 sequence (whole entry): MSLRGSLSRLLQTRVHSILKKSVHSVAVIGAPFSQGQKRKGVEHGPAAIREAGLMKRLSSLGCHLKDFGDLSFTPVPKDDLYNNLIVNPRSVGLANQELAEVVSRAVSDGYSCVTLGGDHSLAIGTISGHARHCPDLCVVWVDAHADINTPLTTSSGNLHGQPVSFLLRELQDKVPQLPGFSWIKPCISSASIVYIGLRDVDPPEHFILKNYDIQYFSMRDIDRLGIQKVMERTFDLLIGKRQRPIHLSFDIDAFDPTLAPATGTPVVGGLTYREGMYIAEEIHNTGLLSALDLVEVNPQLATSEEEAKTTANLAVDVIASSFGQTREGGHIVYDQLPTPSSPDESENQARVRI

[7] = target: T3, Proteasome subunit beta (Trypanosoma cruzi) (UniProt O96673); test: Trypanosoma cruzi proteasome chymotrypsin-like activity (TcProtChymo) assay.; further: in the data most compounds retested in dose-response had high values; format: functional; conditions: 9.37 µM
T3 sequence (whole entry): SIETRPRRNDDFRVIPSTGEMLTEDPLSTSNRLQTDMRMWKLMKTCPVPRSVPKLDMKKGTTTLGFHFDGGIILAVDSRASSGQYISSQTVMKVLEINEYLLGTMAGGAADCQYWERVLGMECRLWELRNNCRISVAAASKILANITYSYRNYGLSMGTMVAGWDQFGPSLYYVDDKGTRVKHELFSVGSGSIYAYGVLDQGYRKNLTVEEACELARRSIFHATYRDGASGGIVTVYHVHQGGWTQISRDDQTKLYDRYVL

[8] = species: Homo sapiens; test: To identify inhibition of the IFN signalling (Jak-Stat) pathway via expression of an eGFP reporter gene under the control of an IFN-stimulated response element (ISRE) containing MxA promoter.; format: functional; conditions: 30 µM
[9] = target: T4, Tyrosyl-tRNA synthetase, putative (Trypanosoma cruzi (strain CL Brener)) (UniProt Q4DSP6); test: Trypanosoma cruzi tyrosyl tRNA synthetase (TcYRS) _High Tyrosine SOP; format: functional; conditions: 30 µM; further: in the data most compounds retested in dose-response had high values
T4 sequence (whole entry): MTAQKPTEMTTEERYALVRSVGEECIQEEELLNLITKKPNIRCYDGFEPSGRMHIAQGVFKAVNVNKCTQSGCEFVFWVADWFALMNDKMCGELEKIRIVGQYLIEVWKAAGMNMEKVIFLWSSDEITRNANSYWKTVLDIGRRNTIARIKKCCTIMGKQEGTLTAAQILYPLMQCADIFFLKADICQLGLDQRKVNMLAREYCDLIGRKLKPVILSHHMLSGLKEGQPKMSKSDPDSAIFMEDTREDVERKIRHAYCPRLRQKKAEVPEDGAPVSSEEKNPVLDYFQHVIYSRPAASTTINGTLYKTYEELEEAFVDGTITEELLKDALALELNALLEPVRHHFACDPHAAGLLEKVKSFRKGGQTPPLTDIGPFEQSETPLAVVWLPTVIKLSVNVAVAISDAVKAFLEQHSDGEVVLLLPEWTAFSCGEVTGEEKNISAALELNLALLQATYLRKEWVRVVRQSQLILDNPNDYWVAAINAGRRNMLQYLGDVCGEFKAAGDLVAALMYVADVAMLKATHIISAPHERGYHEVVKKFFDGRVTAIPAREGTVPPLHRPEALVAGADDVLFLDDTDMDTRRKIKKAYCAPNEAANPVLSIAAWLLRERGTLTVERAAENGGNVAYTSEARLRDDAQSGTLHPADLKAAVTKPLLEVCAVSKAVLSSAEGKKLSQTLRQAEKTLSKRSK

[10] = target: T4, Tyrosyl-tRNA synthetase, putative (Trypanosoma cruzi (strain CL Brener)); test: Trypanosoma cruzi tyrosyl tRNA synthetase (TcYRS) SOP; format: functional; conditions: 30 µM
[11] = target: Chromo domain-containing protein 1 (Saccharomyces cerevisiae (strain ATCC 204508 / S288c) (Baker's yeast)) (UniProt P32657); test: ScCHD-1 Enzyme Inhibition Assay; format: functional; conditions: 30 µM; further: in the data most compounds retested in dose-response had high values
Sequence of Chromo domain-containing protein 1 (Saccharomyces cerevisiae (strain ATCC 204508 / S288c) (Baker's yeast)) (P32657 whole entry, the tested form may be a part): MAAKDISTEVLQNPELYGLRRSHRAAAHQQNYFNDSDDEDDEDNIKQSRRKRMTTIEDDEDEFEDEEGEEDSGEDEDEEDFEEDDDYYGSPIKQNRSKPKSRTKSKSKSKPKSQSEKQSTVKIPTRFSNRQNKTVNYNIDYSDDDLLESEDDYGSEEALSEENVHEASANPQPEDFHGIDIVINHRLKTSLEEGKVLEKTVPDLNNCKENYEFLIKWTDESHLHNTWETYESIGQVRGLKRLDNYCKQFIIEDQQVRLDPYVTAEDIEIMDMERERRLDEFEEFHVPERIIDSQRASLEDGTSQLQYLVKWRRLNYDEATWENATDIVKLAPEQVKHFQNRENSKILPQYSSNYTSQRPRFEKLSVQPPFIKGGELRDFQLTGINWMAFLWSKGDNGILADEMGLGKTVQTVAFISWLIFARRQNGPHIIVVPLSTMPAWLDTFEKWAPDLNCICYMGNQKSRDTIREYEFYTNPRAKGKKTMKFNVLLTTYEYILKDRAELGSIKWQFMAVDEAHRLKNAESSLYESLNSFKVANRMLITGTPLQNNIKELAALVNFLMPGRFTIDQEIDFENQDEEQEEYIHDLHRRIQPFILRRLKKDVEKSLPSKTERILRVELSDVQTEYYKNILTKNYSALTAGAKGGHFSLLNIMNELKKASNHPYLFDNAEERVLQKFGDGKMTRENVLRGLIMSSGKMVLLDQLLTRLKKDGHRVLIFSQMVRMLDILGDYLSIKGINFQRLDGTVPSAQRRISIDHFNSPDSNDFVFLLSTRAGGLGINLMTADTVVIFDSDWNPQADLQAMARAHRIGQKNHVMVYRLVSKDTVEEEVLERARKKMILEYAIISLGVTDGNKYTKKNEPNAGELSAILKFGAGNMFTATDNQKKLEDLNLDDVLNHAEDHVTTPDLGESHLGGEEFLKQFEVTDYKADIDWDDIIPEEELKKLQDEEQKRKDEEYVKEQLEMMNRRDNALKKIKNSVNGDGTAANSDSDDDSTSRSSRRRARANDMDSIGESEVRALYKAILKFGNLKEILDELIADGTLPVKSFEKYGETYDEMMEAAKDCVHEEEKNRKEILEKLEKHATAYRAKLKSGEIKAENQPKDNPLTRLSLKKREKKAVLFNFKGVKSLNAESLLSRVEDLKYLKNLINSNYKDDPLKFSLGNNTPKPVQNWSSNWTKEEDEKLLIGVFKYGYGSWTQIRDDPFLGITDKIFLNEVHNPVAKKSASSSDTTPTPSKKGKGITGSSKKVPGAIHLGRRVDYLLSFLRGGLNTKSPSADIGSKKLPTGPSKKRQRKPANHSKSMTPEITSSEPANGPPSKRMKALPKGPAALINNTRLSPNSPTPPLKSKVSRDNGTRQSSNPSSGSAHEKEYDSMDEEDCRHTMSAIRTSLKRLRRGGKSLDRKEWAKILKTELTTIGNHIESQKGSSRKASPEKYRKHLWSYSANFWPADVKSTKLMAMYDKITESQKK

Sequence of Protein translocase subunit SecA (Escherichia coli (strain K12)) (P10408 whole entry): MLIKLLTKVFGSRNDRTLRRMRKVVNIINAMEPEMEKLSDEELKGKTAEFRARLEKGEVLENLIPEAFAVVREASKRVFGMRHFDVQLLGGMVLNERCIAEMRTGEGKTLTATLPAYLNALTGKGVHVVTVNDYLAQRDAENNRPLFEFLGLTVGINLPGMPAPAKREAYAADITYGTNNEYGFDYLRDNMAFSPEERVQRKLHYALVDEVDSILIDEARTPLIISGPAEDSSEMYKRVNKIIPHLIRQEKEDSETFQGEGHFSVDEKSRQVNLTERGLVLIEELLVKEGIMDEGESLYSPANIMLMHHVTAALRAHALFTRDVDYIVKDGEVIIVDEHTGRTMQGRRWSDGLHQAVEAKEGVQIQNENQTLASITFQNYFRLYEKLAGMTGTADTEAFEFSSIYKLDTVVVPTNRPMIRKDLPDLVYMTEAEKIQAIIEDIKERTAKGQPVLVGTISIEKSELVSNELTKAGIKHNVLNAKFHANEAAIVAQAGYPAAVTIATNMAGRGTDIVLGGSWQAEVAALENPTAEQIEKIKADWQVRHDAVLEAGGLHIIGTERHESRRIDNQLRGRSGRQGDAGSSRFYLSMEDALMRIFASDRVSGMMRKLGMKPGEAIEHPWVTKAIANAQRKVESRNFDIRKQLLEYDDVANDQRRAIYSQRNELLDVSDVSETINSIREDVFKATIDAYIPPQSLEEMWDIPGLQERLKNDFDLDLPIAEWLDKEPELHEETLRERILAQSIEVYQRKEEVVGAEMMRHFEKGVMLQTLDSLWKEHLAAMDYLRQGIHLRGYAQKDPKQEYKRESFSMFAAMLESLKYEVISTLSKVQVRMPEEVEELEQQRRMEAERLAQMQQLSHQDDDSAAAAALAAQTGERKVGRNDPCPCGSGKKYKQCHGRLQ

| Compound | Percent Effect [1] [%] | Percent Effect [2] [%] | Percent Effect [3] [%] | Percent Effect [4] [%] | Percent Effect [5] [%] | Percent Effect [6] [%] | Percent Effect [7] [%] | Percent Effect [8] [%] | Percent Effect [9] [%] | Percent Effect [10] [%] | Percent Effect [11] [%] |
| --- | --- | --- | --- | --- | --- | --- | --- | --- | --- | --- | --- |
| Cc1ccc(S(=O)(=O)NC(=O)c2cccc3c2OCCO3)c(C)c1 | -2.98 | -5.48 | 7.47 | -1.04 | -3.33 | 4.54 | 9.94 | 5.47 | -10.8 | -12.5 | -2.7 |
| Cn1nnc2c1CCN(Cc1nccs1)C2COCc1ccccc1 (stereo not given) | -2.95 | 2.67 | -19.8 | 5.81 | 1.77 | 5.83 | -8.9 | -0.293 | 7.45 | 8.97 | -0.607 |
| COc1cc(CNCc2c(C)nn(C)c2N(C)C)ccn1 | -2.79 | 5.41 | -15.9 | 8.34 | 4.25 | -3.61 | 1.62 | 9.11 | 4.43 | 18.5 | -11.1 |
| CC(C)c1nc(C(=O)N2CCCC(n3cncn3)C2)c[nH]1 (stereo not given) | -4.19 | 11.4 | 3.03 | 3.06 | -0.308 | 0.215 | 12.9 | 20.5 | 4.17 | 15.2 | -17 |
| CN(C)C(=O)CS(=O)(=O)Cc1cc(Cl)c2c(c1)OCCCO2 | -5 | 18.4 | 2.36 | -11.3 | -4.2 | 3.24 | 6.68 | 3.48 | 1.48 | -8.64 | -7.42 |
| CN(C)CCO[C@@H]1CC[C@H]2[C@H]1OCCN2C(=O)CCc1ccccc1 | -1.21 | 2.67 | -7.4 | -1.11 | -2.7 | -57.5 | 0.171 | -1.39 | 0 | 2.5 | -6.72 |
| COCCNC(=O)[C@H]1C[C@@H]2CCN(Cc3ccoc3)C[C@H]2O1 | -1.42 | 8.11 | 5.25 | -7.78 | -8.7 | 7.96 | 23.2 | 2.97 | 0 | 7.69 | -1.51 |
| O=C(NCCn1ccnc1)NCC(c1ccco1)N1CCCCC1 (stereo not given) | -3.12 | 2.6 | 4.65 | 2.57 | -4.41 | 1.9 | 3.64 | 13.9 | 2.86 | 2.35 | -18.2 |
| O=C(O)c1csc(S(=O)(=O)N2CCCc3ccc(F)cc32)c1 | -6.97 | -2.67 | -4.41 | 4.48 | 0.682 | 0 | 6.1 | 8.48 | -13.7 | -13.6 | -5.31 |
| CCc1nc(C2CCCN2C(=O)CCc2cccs2)no1 (stereo not given) | -3.51 | -2.7 | -4.68 | 4.58 | -3.81 | 1.29 | -4.49 | 3.17 | -0.99 | -8.54 | -2.06 |
| CN1CCCC(Cc2cncc(C(=O)NCC3CC3)c2)C1 (stereo not given) | -4.88 | 1.35 | 8.98 | 0.654 | 0.79 | -2.09 | 4.68 | 7.04 | 5.38 | 11.7 | -7.98 |
| Cc1cc(C2CCCN2C(=O)c2cc3c(s2)CCC3)on1 (stereo not given) | -6.23 | 5.26 | 2.83 | 3.1 | 6.58 | -1.92 | 14.4 | -0.279 | 0.49 | 4.88 | -7.02 |
| CS(=O)(=O)NCc1nnc2n1CCN(Cc1cccs1)C2 | -3.62 | 2.7 | 7.63 | -1.91 | 0.684 | -3.5 | 13.5 | 6.95 | 5.41 | 12.8 | 3.73 |
| COCCn1ccc(NC(=O)Nc2ccc(C(N)=O)c(F)c2)n1 | -4.16 | -7.89 | 10.9 | -0.377 | -3.41 | -4.73 | 13.3 | -2.4 | 0 | 0 | 75.5 |
| CCCS(=O)(=O)NC(C)C(=O)NCc1ccc(N2CCCC2)nc1 (stereo not given) | -3.52 | 16.2 | -27.4 | -2.65 | -0.66 | -4.01 | 12.8 | 5.44 | 13.3 | 13.6 | -7.91 |
| COC(=O)c1ccc(N2CCN(C(=O)c3cnn(C)c3)C(C)C2)cc1 (stereo not given) | -5.55 | 17.7 | -10.6 | 11.1 | 6.14 | -1.52 | 11.9 | 9.04 | 2.46 | 13.9 | -12.4 |
| Cc1cc(C)n(C2CCCN(C(=O)c3cc(C4CC4)on3)C2)n1 (stereo not given) | -4.93 | 5.2 | -0.0913 | -0.636 | 4.41 | -1.05 | 13.8 | -1.26 | 1.91 | 9.41 | -18.6 |
| Cn1ccc2ccnc(CC3CN(C(=O)C4CCC(F)(F)CC4)C3)c21 | -2.7 | 6.76 | 5.92 | 5.61 | -0.395 | -0.696 | 9.05 | 1.45 | 6.45 | 14.3 | -12.4 |
| CCOc1cc(C(=O)N2CCCC(n3cncn3)C2)ccc1C (stereo not given) | 2.65 | -8.11 | 0.403 | -1.22 | -1.21 | 1.66 | -7.18 | 4.36 | 0.99 | 1.22 | 11.6 |
| CCN1CCC2(CC1)CC(NC(=O)N(C)C)c1cc(C)ccc12 (stereo not given) | -2.37 | 16 | 4.2 | 0.476 | 3.28 | -52.9 | 14.4 | -15.2 | 8.33 | -50 | -7.48 |
